Only some compounds are listed: those with a hit (about 1.7% of all), similar ones and a draw of the others.
GLP-1R inv ag: acts as inverse agonist at human GLP-1 receptor. 410,000 compounds, 1.6% hits. HEK293 GLP-1R CRE-luciferase, luminescence, 24 h; GLP-1R form is constitutively active. Potency, µM (doses to about 38.3 µM), for the others: top-dose activity change, negative = inhibition, actives largely listed as inhibitors. AID 624417. P43220; further: on the % scale 0 is the no-effect control and ±100 the full control effect; nearly all actives have a fitted effect of over 55% in size
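Stable HEK293 clone (constitutively active GLP-1R + cAMP-response luciferase); 200 cells/uL plated, 12 h pre-culture, compound 24 hr, 37 deg C/5% CO2; detection reagent 12 min RT; luminescence.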
GLP1R cytotox: cytotoxicity counter-screen for GLP-1 receptor inverse agonists. HEK293 cAMP-luciferase reporter cells, luminescence, 24 h. Potency, µM (doses to about 38.3 µM), for inactives: at the highest dose activity change, negative = inhibition, usual class: inhibitors. 410,000 compounds, 0.13% hits;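 further: loss of luciferase light is scored as toxicity; on the % scale 0 is the no-effect control and ±100 the full control effect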
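1536-well qHTS counterscreen of the MLSMR; 200 cells/uL, 12 h pre-incubation, 23 nL cpd, 24 h at 37 deg C 5% CO2, luciferase detection reagent, 12 min RT, luminescence. Inhibition = undesired.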
PTHR1 ag: activates the human parathyroid hormone receptor PTHR1; Q03431; HEK293 GP2 PTHR1 cells, GloSensor cAMP luminescence, 1 h; Potency, µM (series often up to 115 µM), inactives show at the top dose activation, most hits filed as activators; 410,000 compounds, 0.075% hits; AID 743266; further: nearly all actives have a fitted effect of over 55% in size
Target sequence (Q03431 whole entry, looked up): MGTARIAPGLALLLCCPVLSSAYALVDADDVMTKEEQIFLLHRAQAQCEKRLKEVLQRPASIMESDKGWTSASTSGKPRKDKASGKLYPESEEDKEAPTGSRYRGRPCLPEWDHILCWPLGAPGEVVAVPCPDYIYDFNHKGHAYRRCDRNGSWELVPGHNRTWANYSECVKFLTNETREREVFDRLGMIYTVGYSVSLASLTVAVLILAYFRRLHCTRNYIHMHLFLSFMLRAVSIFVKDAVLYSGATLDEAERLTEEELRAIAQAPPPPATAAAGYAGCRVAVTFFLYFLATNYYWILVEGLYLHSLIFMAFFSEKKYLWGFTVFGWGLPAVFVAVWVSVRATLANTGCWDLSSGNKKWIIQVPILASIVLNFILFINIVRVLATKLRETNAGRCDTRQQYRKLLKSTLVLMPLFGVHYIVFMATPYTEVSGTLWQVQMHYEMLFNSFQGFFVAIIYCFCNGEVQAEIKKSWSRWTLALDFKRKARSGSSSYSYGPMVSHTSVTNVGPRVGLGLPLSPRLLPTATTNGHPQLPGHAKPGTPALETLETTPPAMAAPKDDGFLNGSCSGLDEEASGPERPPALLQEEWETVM
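HEK-293-derived GP2 cells expressing PTHR1 and a GloSensor cAMP reporter, 3,000/well, plated overnight, given luciferin plus IBMX (each 0.5 mM as added) for 1 h at 37 °C, then compound for 1 h at 37 °C. Luminescence was read after 15 min at room temperature.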
GLP1R ag: activates the human GLP-1 receptor; HEK293 GLP-1R CRE-luciferase, luminescence, 4-6 h; cells express a hypersensitive GLP-1R form; Potency, µM (doses to about 45.6 µM), for the others: at the highest dose activation, actives largely listed as activators; 380,000 compounds, 0.007% hits; AID 624172; further: % of control where 0% means no effect
Active calls of the source: *; [ ] = dose if it differs, or a comment. The call rests on the fitted dose curve; in most records, active means well fitted curve in the direction sought with a large enough effect; inconclusive means small, poorly fitted or top-dose-only effect, or another doubt; inactive means no such curve, though single readings can be large; an effect the other way counts as inactive or inconclusive. Potency means the concentration at half of the fitted maximal effect.

`CCOc1ccccc1NC(=O)CCCc1nc(-c2ccccc2Cl)no1` gave GLP-1R inv ag inconclusive, GLP1R cytotox 14% and PTHR1 ag -8%.
COc1ccc(-c2ccc(C(=O)Nc3cccc(C(F)(F)F)c3)c3occc23)c(C)c1 was read as GLP-1R inv ag 4.5µM*, GLP1R cytotox -5%, PTHR1 ag -50% and GLP1R ag -1%.
Screening COc1cc(N(C)C)ccc1C=c1c2ccccc2n2c1cc(-c1ccccc1)[n+]2C returned GLP-1R inv ag 8.9µM*, GLP1R cytotox 13µM*, PTHR1 ag -40% and GLP1R ag -16%.
For CCSc1nnc2c(n1)OC(c1ccc(C)cc1)N(C(C)=O)c1ccccc1-2 (configuration not stated) the results were GLP-1R inv ag 2%, GLP1R cytotox -12% and PTHR1 ag inactive.
Screening CCC1=NN(C(=O)c2ccc(Cl)cc2)C(O)(c2ccccc2)C1 (configuration not stated) returned GLP-1R inv ag inconclusive, GLP1R cytotox -20%, PTHR1 ag -19% and GLP1R ag 0%.
CC1CCC(C(=O)NC(C(=O)NCCc2ccc(S(N)(=O)=O)cc2)C(C)C)CC1 (configuration not stated) was read as GLP-1R inv ag 10%, GLP1R cytotox 7%, PTHR1 ag inactive and GLP1R ag -5%.
For O=C(Nc1ccc(/C=C/c2nc3ccccc3o2)cc1)c1cccc(C(F)(F)F)c1 the results were GLP-1R inv ag 3.2µM*, GLP1R cytotox 8%, PTHR1 ag -10%[57.5 µM] and GLP1R ag -1%.
CC1(C(=O)NCc2ccco2)Cc2c(-c3ccc(C(N)=O)cc3)ccnc2O1 (configuration not stated) was read as GLP-1R inv ag inconclusive, GLP1R cytotox inconclusive, PTHR1 ag inactive and GLP1R ag -3%.
Screening Cc1ccc(N(CC(=O)Nc2ccc(C)c(Cl)c2)S(=O)(=O)c2cccs2)cc1 returned GLP-1R inv ag -2%, GLP1R cytotox -2%, PTHR1 ag -31% and GLP1R ag 0%.
For O=C(CCn1c(=O)c2cccn2c2cccnc21)Nc1ccccc1C(F)(F)F the results were GLP-1R inv ag 4%, GLP1R cytotox 4% and PTHR1 ag inactive.
Screening O=C(Cc1ccc(F)cc1)Nc1ccccc1Sc1ccccc1 returned GLP-1R inv ag inconclusive, GLP1R cytotox 10%, PTHR1 ag -17% and GLP1R ag 17%.
Screening O=C(c1ccc(Br)cc1)c1cc([N+](=O)[O-])ccc1N1CCOCC1 returned GLP-1R inv ag 1.4µM*, GLP1R cytotox inconclusive, PTHR1 ag -20% and GLP1R ag 24%.
For O=C(Oc1cccc2cccnc12)c1ccc2c(c1)OCCO2 the results were GLP-1R inv ag 4µM*, GLP1R cytotox -5%, PTHR1 ag inactive and GLP1R ag 11%.
`Cc1c(C(=O)Nc2cnccn2)oc2ccccc12` gave GLP-1R inv ag 6%, GLP1R cytotox -20%, PTHR1 ag inactive and GLP1R ag 9%.
CC(C)(C)n1ncc2c(=O)n(Cc3c(F)cccc3Cl)cnc21 was read as GLP-1R inv ag 2.5µM*, GLP1R cytotox -4%, PTHR1 ag -20%[57.5 µM] and GLP1R ag 12%.
Screening CCOC(=O)C1=NNC(C(=O)c2ccccc2)C1c1ccc(Cl)cc1 (configuration not stated) returned GLP-1R inv ag inconclusive, GLP1R cytotox 1%, PTHR1 ag -1% and GLP1R ag 11%.
O=C(CCNS(=O)(=O)c1ccc(OC(F)(F)F)cc1)Nc1cccc(S(=O)(=O)N2CCCC2)c1 was read as GLP-1R inv ag 10µM*, GLP1R cytotox 4%, PTHR1 ag -26% and GLP1R ag -3%.
For CCCC[C@@H](CC)COC(=O)C[C@H](C(=O)OC[C@H](CC)CCCC)S(=O)(=O)O the results were GLP1R ag -1%.
For Cc1cccc(NC(=O)c2ccccc2-c2ccccc2)c1 the results were GLP-1R inv ag -8%[7.66 µM], GLP1R cytotox -8%[7.66 µM], PTHR1 ag inactive and GLP1R ag 14%.
Screening COc1ccc(C)cc1S(=O)(=O)Nc1cc(Cl)ccc1Cl returned GLP-1R inv ag 8.9µM*, GLP1R cytotox 11%, PTHR1 ag inactive and GLP1R ag -34%.
For CC(C)(C)c1cc(C(=O)NNc2cc(C(F)(F)F)ccc2Cl)n(Cc2ccccc2)n1 the results were GLP-1R inv ag 4µM*, GLP1R cytotox -81%, PTHR1 ag -49% and GLP1R ag 3%.
`O=C(CCOc1ccccc1)N(Cc1cccnc1)c1nc2c(Cl)cccc2s1` gave GLP-1R inv ag inconclusive, GLP1R cytotox -7% and PTHR1 ag -27%.
Screening COc1ccc([N+](=O)[O-])cc1NC(=S)NC(NC(=O)C(c1ccccc1)c1ccccc1)C(Cl)(Cl)Cl (configuration not stated) returned GLP-1R inv ag 2.5µM*, GLP1R cytotox inconclusive, PTHR1 ag -22%[57.5 µM] and GLP1R ag -13%.
O=C(c1ccc2c(c1)OCO2)N1CCC2(CC1)Oc1ccc(Cl)cc1C(=O)C21CC(c2ccccc2)=NO1 (configuration not stated) was read as GLP-1R inv ag -12%, GLP1R cytotox 4.5µM*, PTHR1 ag -21% and GLP1R ag 1%.
`O=C(c1cc(-c2ccc(Br)cc2)nc2ccccc12)N1CCN(c2ccccc2O)CC1` gave GLP-1R inv ag 2.5µM*, GLP1R cytotox inconclusive, PTHR1 ag -20% and GLP1R ag 7%.
CCN(CC)CC#CCC(O)(c1ccccc1)c1ccc(Br)cc1 (configuration not stated) was read as GLP-1R inv ag 10µM*, GLP1R cytotox -24%, PTHR1 ag inactive and GLP1R ag -6%.
For COc1ccc(-c2cn[nH]c2-c2ccc(OCc3ccccc3)cc2O)cc1 the results were GLP-1R inv ag 3.5µM*, GLP1R cytotox inconclusive, PTHR1 ag -14% and GLP1R ag 2%.
For Cc1sc(NC(=O)C2c3ccccc3Oc3ccccc32)c(C(=O)OC(C)C)c1C the results were GLP-1R inv ag 5%, GLP1R cytotox -2% and PTHR1 ag -9%.
O=C(Cc1ccccc1)NNc1ccc2ccccc2c1 was read as GLP-1R inv ag 0.56µM*, GLP1R cytotox -15%, PTHR1 ag inactive and GLP1R ag -1%.
Screening CCSc1nc2c([nH]c3ccccc32)c(=O)n1-c1cccc(OC)c1 returned GLP-1R inv ag inconclusive, GLP1R cytotox -3%, PTHR1 ag -9% and GLP1R ag 7%.
Screening OC(c1cc(-c2cccc(Cl)c2)nc2ccccc12)C1CCCCN1 (configuration not stated) returned GLP-1R inv ag 1.4µM*, GLP1R cytotox 10µM*, PTHR1 ag -6% and GLP1R ag -4%.
O=C(Nc1cccc(-c2csc(Nc3ccccc3)n2)c1)c1ccccc1 was read as GLP-1R inv ag 8.9µM*, GLP1R cytotox -27%, PTHR1 ag -67% and GLP1R ag -5%.
